Source: PubChem (several laboratories)
TLR4-MyD88 BLA – inhibitors of TLR4-MyD88 association in cells, primary screen, cell-based, HeLa CL3-4, BLA complementation, FRET ratio. HeLa CL3-4 TLR4/MyD88 BLA complementation. AID 861, 2007. 0.18% of 200,000 active. inhibition, % at 8.4 µM. Toll-like receptor 4 (Homo sapiens) + Myeloid differentiation primary response protein …; in the data active = inhibition above about 25%
B2AR ag – beta2AR agonists driving receptor internalization, primary screen, cell-based, FAP fluorogen, flow cytometry; Am2.2-beta2AR cells; response, % (no concentration beside the values); 0.43% of 340,000 active; AID 504454, 2011;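 active = response above a set limit, near 3 SD of response in nonfluorescent compounds, cut at about 42% in these data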
ABHD5 PLIN5 PPI – ABHD5-PLIN5 interaction inhibitors, primary screen, cell lysate, split luciferase complementation, luminescence; 0.78% of 360,000 active; Split G. princeps luciferase complementation, 4 h; inhibition, % at 4 µM; Perilipin-5 (Homo sapiens) + 1-acylglycerol-3-phosphate O-acyltransferase ABHD5 (Homo …;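 active = inhibition above the mean inhibition across every tested compound plus 3 SD, cut at about 22% in these data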
Target sequence (Q00G26 whole entry, looked up): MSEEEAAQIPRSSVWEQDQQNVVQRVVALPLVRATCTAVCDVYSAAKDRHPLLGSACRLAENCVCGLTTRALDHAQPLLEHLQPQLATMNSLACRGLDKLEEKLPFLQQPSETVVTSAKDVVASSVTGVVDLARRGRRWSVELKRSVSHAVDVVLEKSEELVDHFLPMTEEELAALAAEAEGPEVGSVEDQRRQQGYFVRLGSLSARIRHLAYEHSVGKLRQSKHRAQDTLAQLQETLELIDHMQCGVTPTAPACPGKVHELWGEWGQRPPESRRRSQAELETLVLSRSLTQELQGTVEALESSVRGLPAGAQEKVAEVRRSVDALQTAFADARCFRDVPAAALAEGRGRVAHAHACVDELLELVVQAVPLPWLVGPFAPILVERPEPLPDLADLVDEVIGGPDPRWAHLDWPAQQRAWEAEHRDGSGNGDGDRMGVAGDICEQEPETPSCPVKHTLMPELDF
Target sequence (Q8WTS1 whole entry, looked up): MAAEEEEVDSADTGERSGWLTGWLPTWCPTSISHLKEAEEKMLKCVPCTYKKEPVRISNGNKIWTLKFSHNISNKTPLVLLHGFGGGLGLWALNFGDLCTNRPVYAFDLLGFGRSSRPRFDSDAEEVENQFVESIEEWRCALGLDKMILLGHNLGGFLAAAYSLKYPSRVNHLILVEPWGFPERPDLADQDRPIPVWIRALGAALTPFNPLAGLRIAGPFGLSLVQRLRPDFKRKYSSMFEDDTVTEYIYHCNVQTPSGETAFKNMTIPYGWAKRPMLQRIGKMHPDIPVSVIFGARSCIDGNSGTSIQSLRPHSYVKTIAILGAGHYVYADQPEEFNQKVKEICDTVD
NOD2 RIPK2 PPI – NOD2-RIPK2 binding disruptors in cells, primary screen, fluorescence, CHO cells, BLA complementation; CCF4 ratio; inhibition, % at 4.98 µM; 0.38% of 360,000 active; AID 624267, 2012; in the data active = inhibition above about 21%
TLR9-MyD88 block – inhibitors of TLR9-MyD88 association in cells, primary screen, cell-based, CHO, BLA complementation, fluorescence; AID 504734, 2011; inhibition, % at 4.98 µM; 0.21% of 340,000 active; CCF4 FRET ratio;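 active = inhibition above the mean over all tested compounds plus 3 SD, cut at about 21% in these data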
Exocytosis inh – LAMP-1 surface exposure blockers, TALL-104 cells – cell-based, flow cytometry, MLPCN library, primary screen; AID 651702, 2012; 0.66% of 360,000 active; inhibition, % at 10 µM; TALL-104 LAMP-1 surface exposure; cells stimulated with thapsigargin and PMA;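 active = inhibition above about 55%, limit read from the data; inconclusive = no clear call, values can overlap the other calls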
NOD2-RIPK2 conf – NOD2-RIPK2 binding disruptors, retest, confirmation, fluorescence, CHO cells, BLA complementation, triplicate; shares compounds with NOD2 RIPK2 PPI; CCF4 FRET; inhibition, % at 4.98 µM; 70% of 1,200 active;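 active = mean inhibition across replicates above a set limit taken from the earlier primary screen, cut at about 21% in these data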
NOD2 BLA counter – hits BLA reporter in NOD2-RIPK2 inhibitor counterscreen; 57% of 1,200 active; inhibition, % at 4.98 µM; AID 624371; shares compounds with NOD2 RIPK2 PPI; CHO BLA reporter, CCF4 FRET ratio;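 active = mean inhibition above the low-control mean inhibition plus three low-control SD, cut at about 11% in these data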
Numbers stand for hits; – = inactive; ? = inconclusive; · = no result shown. A selection: hits, their analogues and other compounds. The true share with any hit is near 2%.

SMILES	TLR4-MyD88 BLA	B2AR ag	ABHD5 PLIN5 PPI	NOD2 RIPK2 PPI	TLR9-MyD88 block	Exocytosis inh	NOD2-RIPK2 conf	NOD2 BLA counter
COc1ccc(N2C(=O)CC(Sc3nnnn3-c3ccc(F)cc3)C2=O)cc1 (configuration not stated)	–	–	52	41	–	–	44	12
COc1ccc(CC2C(=O)NC(C)C(=O)N(C)C3Cc4ccc(cc4)Oc4cc(ccc4O)CC(C(=O)NC(C)C(=O)NC(C)C(=O)N2C)N(C)C3=O)cc1 (configuration not stated)	·	–	–	22	–	–	26	–
COc1ccccc1N1C(=O)C2C(C(=O)c3ccccc3)=NN(c3ccc(C)cc3)C2C1=O (configuration not stated)	·	–	–	27	·	–	67	67
CCOc1ccccc1C(=O)Oc1cc(C)[nH]c(=O)c1[N+](=O)[O-]	·	–	–	97	–	–	–	–
Cc1ccc(CC(=O)N(C)CC(=O)Nc2ccc(N3CCOCC3)cc2)cc1C	·	–	–	–	–	–	·	·
CC1(C(=O)NS(=O)(=O)c2cccc(F)c2)CCN1C(=O)Cc1cccs1 (configuration not stated)	·	·	–	–	·	–	·	·
COc1ccccc1C(=O)n1nc(-c2ccccc2)nc1NCc1ccco1	–	–	–	30.1	–	–	–	15.9
COc1cn(-c2ccccc2)nc1C(=O)Nc1ccc(C)cc1	·	–	–	–	–	–	·	·
NC(N)=NCCCS(=O)(=O)Nc1ccc(Nc2c3ccccc3nc3cc([N+](=O)[O-])ccc23)cc1	·	–	–	–	–	–	·	·
CCCCNc1c(-c2ccc(-c3ccc(C(C)=O)cc3)c(OC)c2)nc2cnccn12	·	–	–	23	–	–	–	30
Cc1[nH]nc(N=CC2=C(O)CC(C)(C)CC2=O)c1-c1ccc(Cl)cc1	–	–	–	–	–	–	·	·
CSc1ccc(CN2CCC2(C)C(=O)NC2CCc3ccccc32)cc1 (configuration not stated)	·	·	–	–	·	–	·	·
COc1ccc(CC(=O)Nc2ccc(-c3cn4ccc(C)cc4n3)cc2)cc1	–	–	–	22.7	–	–	–	–
CCCCOC(=O)c1ccc(NC(=O)COC(=O)C2CC2C)cc1 (configuration not stated)	·	·	–	–	–	–	·	·
COc1ccc(-c2cc(C#N)nc(Cl)n2)cc1	·	–	–	27.8	–	–	39.9	–
CCN(CC)CC(=O)Nc1c(C)cc(C)cc1C	·	·	·	·	·	–	·	·
CN(C)CCCN(C(=O)CCc1ccccc1)c1nc2c(F)cccc2s1	–	–	–	–	–	–	·	·
O=Nc1c(O)[nH]c2ccc(Cl)c(Cl)c12	·	–	–	28	–	–	26	15
O=C(CNC(=O)c1cccc([N+](=O)[O-])c1)OCCCC(=O)c1ccc(F)cc1	·	–	–	26	–	–	–	–
O=C(O)c1ccccc1Nc1ccc([N+](=O)[O-])cc1	–	–	–	–	–	–	·	·
C[C@H](CO)N1C[C@H](C)[C@@H](CN(C)C)Oc2c(NS(=O)(=O)c3ccc(F)cc3)cccc2C1=O	·	–	–	–	–	–	·	·
CCN(CC)c1ccc(/C=C2\SC(=O)N(C(C)C)C2=O)o1	·	–	85.8	55.9	·	–	–	10.5
CCCS(=O)(=O)NC(=O)C1(C)CCN(C(=O)c2cccs2)C1 (configuration not stated)	·	·	–	–	·	–	·	·
CN(C)S(=O)(=O)n1cnc(-c2ccccc2)c1-c1ccccc1	–	–	–	35	–	–	–	–
CC(=O)NCC1(c2ccccc2)CCN(CCCC(=O)c2ccc(F)cc2)CC1	·	·	–	–	–	–	·	·
SMILES	TLR4-MyD88 BLA	B2AR ag	ABHD5 PLIN5 PPI	NOD2 RIPK2 PPI	TLR9-MyD88 block	Exocytosis inh	NOD2-RIPK2 conf	NOD2 BLA counter
CC(=O)Nc1ccc(Sc2ccc([N+](=O)[O-])o2)cc1	·	–	–	29.0	–	–	46.8	15.7
COCCCN1C(=O)C(CC(=O)NCc2cccs2)CC(C(=O)N(C)C)=C1C (configuration not stated)	·	·	–	–	–	–	·	·
CC(C)N1C(=O)c2ccccc2NC(=O)C1C(=O)NCc1ccccc1 (configuration not stated)	·	·	–	–	·	–	·	·
COc1cc(/C=N/O)ccc1OCc1ccc(Cl)cc1	–	·	·	·	·	·	·	·
O=C(Nc1cccc([N+](=O)[O-])c1)c1ccc(-c2ccccc2)cc1	–	–	–	34	–	–	–	–
Cc1ccc(S(=O)(=O)N2C(=O)C(C)SC2=Nc2ccccc2)cc1 (configuration not stated)	–	–	–	41.0	–	–	–	–
COC(=O)C1CCN(C(=O)c2cc(S(=O)(=O)N3CCCCC3)ccc2Cl)CC1	·	–	–	–	–	–	·	·
Cc1ccc(OCCOC(=O)c2nc3nccc(C)n3n2)cc1	–	–	–	–	–	–	·	·
COc1cc(CN2CCC(Cc3ccccc3)CC2)c([N+](=O)[O-])cc1OC	·	–	–	–	–	–	·	·
O=C1c2cccnc2-c2ncccc21	–	–	–	–	–	–	·	·
O=C(N/N=C/c1cc(Cl)cc(Cl)c1O)c1ccncc1	·	–	–	32.5	–	–	26.0	26.0
COc1ccccc1C(=O)Oc1cc(C)[nH]c(=O)c1[N+](=O)[O-]	–	–	–	–	–	–	·	·
COc1ccc(OC)c(/C=C/C(=O)OCC(=O)N2CCCC2)c1	·	–	–	–	–	–	·	·
O=C(COc1ccc(S(=O)(=O)N2CCOCC2)cc1Cl)NCC1CCCO1 (configuration not stated)	·	–	–	45.8	–	–	–	–
O=c1ccsn1Cc1ccccc1	–	–	82.1	27.0	–	94.6	–	–
CN(c1ccc(Cl)cc1)c1cc(=O)n(C)c2ccccc12	–	–	–	–	–	–	·	·
O=C(Nc1cccc([N+](=O)[O-])c1)c1cccc(C(=O)Nc2cccc([N+](=O)[O-])c2)c1	·	–	–	–	–	–	·	·
